Assay outcomes (PubChem)
Shown are actives, neighbours in structure and some others; about 19% of the full set was active somewhere.
Pf growth 48h: inhibits P. falciparum growth in the first generation, 48 h; P. falciparum luciferase growth in erythrocytes, 48 h; Potency, µM (top dose mostly 28.7 µM), hits mostly inhibitors; 5.9% of 310,000 active; AID 504832
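In quantitative HTS format, infected erythrocytes bearing luciferase-reporter parasites were treated for a single generation at 37 C. Luminescence after adding detection reagent served as the growth measure.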
Marburg entry inh: blocks Marburg virus binding to or entry into cells | Marburg virus pseudotyped entry inhibition, cell reporter | 1.8% of 300,000 active | Potency, µM (highest dose often 37.8 µM), actives largely listed as inhibitors; calls by dose curve; tested in HEK293 cells
Shiga toxin inh: blocks Shiga toxin action in Vero cells; 9.2% of 290,000 active; inhibition, % at 38.7 µM; AID 2315; Vero cells, Shiga toxin protein synthesis inhibition reporter; in the data active = inhibition mostly above about 28%, no sharp cut-off; inactive = mostly below about 43%
LASV entry inh: Lassa virus entry inhibition; Lassa virus pseudotype entry inhibition, cell reporter; AID 540256; Potency, µM (doses to about 37.9 µM), hits mostly inhibitors; 1.2% of 300,000 active; calls by dose curve; tested in HEK293 cells; also: nearly all actives have a fitted effect of over 50% in size
Cycloheximide cs: affects cycloheximide protein synthesis inhibition readout, counter-screen. AID 2314. cell reporter, cycloheximide protein synthesis inhibition counterscreen. 12% of 300,000 active. max response, %; in the data active = max response mostly above about 13%, no sharp cut-off; inactive = mostly below about 14%; also: read at 38.3 µM for the half of the compounds with a filed dose
Pf growth 96h: P. falciparum growth inhibition at 96 hours. P. falciparum luciferase reporter growth, 96 h. Potency, µM (top dose mostly 28.7 µM), usual class: inhibitors. 6.9% of 320,000 active. AID 504834
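Cell-based qHTS: luciferase-tagged P. falciparum in erythrocytes (2% hematocrit, 0.05% parasitemia final) incubated with compounds for 96 hours, 37 C, 5% CO2; luciferase detection reagent then added and luminescence measured.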
Hits are given with their value; – = inactive; ? = inconclusive; · = no result given; ! = a repeat was not active; [ ] = another dose, or the depositor's remark. Unless noted, calls follow the shape of the dose curve; as a rule, active = well fitted inhibition curve with a large enough effect; inconclusive = small, poorly fitted or top-dose-only effect, or another doubt; inactive = no such curve, though single readings can be large or run the other way.

SMILES | Pf growth 48h | Marburg entry inh | Shiga toxin inh | LASV entry inh | Cycloheximide cs | Pf growth 96h
CCCn1c2ccc(C)cc2c2nnc(SCCN3CCCCC3)nc21 | ? | ? | – | – | – | 9.3µM
C/C(=N\NC(=O)c1ccccc1O)c1c(O)n(C2CCCCC2)c(=O)[nH]c1=O | ? | · | 41 | · | 23 | ?
CCOc1cc(CN2CCCC(N3CCc4ccccc4C3)C2)ccc1O (stereo unspecified) | ? | · | – | · | – | –
CCN(CC)CCNCC(=O)N1c2ccccc2CCc2ccc(NC(=O)OC)cc21 | ? | ? | – | ? | – | ?
NC(=NCCc1ccc(Cl)cc1)NS(=O)(=O)c1ccc(F)cc1 | – | – | – | – | – | –
Cc1ccc(SCC(=O)Nc2cccc(-c3nnc(-c4ccco4)o3)c2)cc1 | – | – | 56.4 | – | 21.3 | –
O=C(c1c(F)cccc1F)N(Cc1ccccn1)C1CC1 | – | – | – | – | 24 | ·
Cc1cccc(Nc2ncc3c(n2)CC(C)CC3=O)c1 (stereo unspecified) | – | – | 112 | – | 33 | ·
Cc1sc(NC(=O)c2cccs2)c(C(N)=O)c1C | – | – | – | – | 40.4 | –
Cc1cc(C)c(C)c(S(=O)(=O)NCc2ccco2)c1C | – | – | – | · | – | –
Cc1ccc(NC(=O)c2ccc(C)c(S(=O)(=O)N3CCOCC3)c2)nc1 | ? | ? | · | – | · | –
COc1ccc(OC)c(S(=O)(=O)N2CCC(C(=O)N3CCCC3)CC2)c1 | – | – | – | – | – | –
Cc1sc2nc(C)n(/N=C/c3ccccc3)c(=O)c2c1C | – | ? | – | – | – | ·
Cc1onc(-c2c(Cl)cccc2Cl)c1C(=O)N1CCN(c2ccccc2F)CC1 | 13µM | ? | – | ? | – | ?
CC(C)(C)c1ccc(NC(=O)Nc2ccc(OCC(=O)N3CCOCC3)cc2)cc1 | – | – | 93 | ? | 35 | –
COc1ccc(NC(=O)C2C3C=CC(O3)C2C(=O)NCc2cccnc2)cc1 (stereo unspecified) | – | – | – | – | – | 10µM
COc1ccccc1NC(=O)C(C)Sc1nccn1C (stereo unspecified) | – | · | · | · | · | ?
Cc1ccc2oc(=O)n(CC(=O)N3CCOCC3)c2c1 | – | · | – | · | – | –
O=C(CC1CCCCC1)NC1CCCC1 | – | – | – | – | 19 | ·
CCOC(=O)/C(=C/C=C/c1ccccc1)NC(=O)c1ccccc1 | – | – | – | – | – | 10.4µM
CCc1ccc2nc(SCC(=O)NCC3CCCO3)c(C#N)cc2c1 (stereo unspecified) | – | ? | – | – | – | –
CCN=C1SCC(=O)N1c1ccc(OC)cc1 | – | – | – | – | – | ·
c1ccc(C2(N3CCCC3)CCCCC2)cc1 | 15µM | · | · | · | · | 13µM
CCCCn1c(CCC(=O)O)nc2cc(S(=O)(=O)N(CC)CC)ccc21 | ? | – | – | – | – | ?
C=CCN1C(=O)/C(=C/c2ccc(OC)cc2)S/C1=N/c1nccs1 | – | – | – | ? | – | 12µM
SMILES | Pf growth 48h | Marburg entry inh | Shiga toxin inh | LASV entry inh | Cycloheximide cs | Pf growth 96h
O=[N+]([O-])c1ccccc1/C=N/N1CCN(c2ccc(Cl)cc2)CC1 | – | – | – | – | – | ?
CCOC(=O)CSc1n[nH]c(NC(=O)NC(C)C)n1 | – | · | – | · | – | –
O=C(c1cnc2n(c1=O)CCS2)N1CCN(C(c2ccccc2)c2ccc(Cl)cc2)CC1 (stereo unspecified) | · | – | – | · | – | –
Cc1nc(C(=O)NNC(=O)c2ccc(Cl)cc2)c(C(F)(F)F)o1 | ? | – | – | – | – | –
COc1cccc2[nH]c3c(N4CCC(C)CC4)ncnc3c12 | 9.28µM | – | – | – | – | ?
CC1NC2(C(=O)N(Cc3ccccc3)c3ccccc32)C2C(=O)N(c3ccccc3)C(=O)C12 (stereo unspecified) | ? | – | – | · | – | 12µM
COc1ccc(-c2nc3ncccn3c2Nc2ccccc2)cc1 | ? | – | – | – | – | –
C/C(=N/N1CCN(Cc2cccc3ccccc23)CC1)c1ccco1 | – | – | 17.0 | – | – | –
N/C(=N\OC(=O)CC1CCCCC1)c1cccc(Br)c1 | ? | · | 55 | · | 44 | –
COC(=O)c1ccc(NC(=O)c2cccc(Cl)c2)o1 | – | – | 58.3 | – | 24.2 | –
CC1CCC(NC(=O)CC2Oc3ccccc3NC2=O)CC1 (stereo unspecified) | · | · | – | · | – | –
CCc1ccc(/C=C2/C(=O)NC(=O)N2C(C)=O)cc1 | – | – | – | – | 37 | –
O=C(O)CCC(=O)N1CCc2cc(S(=O)(=O)Nc3ccc4c(c3)OCCO4)ccc21 | · | · | – | · | – | 13µM
NC(N)=Nc1nc2cc([N+](=O)[O-])ccc2o1 | – | · | – | · | 15 | –
COc1ccc(COn2c(=O)c(C)[n+]([O-])c3ccccc32)cc1OC | – | – | – | – | – | ·
O=C(Nc1ccc(SC(F)F)cc1)c1ccc2c(=O)n3c(nc2c1)CCC3 | – | · | · | · | · | –
COc1ccccc1N1CCN(C2CCCN(S(=O)(=O)c3ccc(C)cc3)C2)CC1 (stereo unspecified) | – | · | – | · | – | –
O=C(CN(CC1CCCO1)C(=O)CNS(=O)(=O)c1ccc(F)cc1)NCC1CCCO1 (stereo unspecified) | – | – | – | – | – | ?
CCn1c(Cc2cccs2)nnc1SCC(=O)NC1CC1 | ? | – | – | ? | – | –
COc1cccc(OC)c1OCCNCC1COc2ccccc2O1 (stereo unspecified) | · | 12.6µM! | · | – | · | ·
S=C(Nc1ccccc1)N1N=C(c2cccs2)CC1c1cccs1 (stereo unspecified) | ? | ? | 20 | ? | – | –
CCOc1ccccc1C1C2C(=O)N(c3ccccc3)C(=O)C2ON1c1ccccc1 (stereo unspecified) | – | – | – | – | – | –[5.75 µM]
CCCCC(=O)NCCNc1nc2c(c(=O)n(C)c(=O)n2C)n1Cc1ccc(F)cc1 | ? | ? | – | 9.2µM | – | ?
O=C(Nc1cc(S(=O)(=O)Nc2ccccc2F)ccc1Cl)c1ccc(F)cc1F | · | – | · | – | · | ·
COc1ccc(-c2csc3ncnc(Nc4ccc(OC)c(OC)c4)c23)cc1 | · | · | · | – | · | ·
SMILES | Pf growth 48h | Marburg entry inh | Shiga toxin inh | LASV entry inh | Cycloheximide cs | Pf growth 96h
COc1ccc2oc(C(=O)NN3C(C)CCCC3C)c(C)c2c1 (stereo unspecified) | – | – | – | · | – | –
COc1ccccc1CNC(=O)c1ccc(C)s1 | – | – | – | – | – | 6.6µM
C=CCNC(=O)Cn1nnc(-c2ccc(-c3ccc(OC)cc3)cc2)n1 | – | · | 51 | · | 23 | –
COc1ccc(N=Nc2n(C)c3ccccc3[n+]2C)cc1 | 0.738µM | · | – | · | – | 0.522µM
CSc1ccc(CN2CCCCCC2)cc1 | – | – | – | – | – | –
CC1=CCC2C(=O)N(c3nc(C)cc(C)n3)C(=O)C2C1 (stereo unspecified) | – | – | – | – | – | –
O=C(C1=C(O)C(=O)N(CC2CCCO2)C1c1ccccc1Cl)c1ccco1 (stereo unspecified) | – | – | – | – | – | –
Cc1cc(C)n2nc(C(=O)Nc3ccc(S(=O)(=O)N4CCCCC4)cc3)nc2n1 | ? | – | – | – | – | ·
CCc1nc2ccc(C(=O)N(C)CC(=O)Nc3ccccc3C(F)(F)F)cc2nc1CC | · | – | · | – | · | ·
Cc1ccc(NC(=S)/N=C(\N)Nc2nc(C)c3cc(C)ccc3n2)c(C)c1 | ? | ? | – | – | – | ?
